# TGFb SMAD3 inh = inhibitors of TGF-b signaling; Potency, µM (titrated, usually from 46.1 µM), without a hit: at the highest dose activity, negative = inhibition, actives largely listed as inhibitors; 410,000 compounds, 1.2% hits; HepG2 CAGA-GFP TGF-b/SMAD3 reporter, GFP fluorescence, 18 h; TGF-beta stimulated, 500 pg/mL final; AID 588855; note: potency is the fitted concentration of half-maximal effect; % is set by controls: 0 for no effect and ±100 for the full control effect; nearly all actives have a fitted effect of over 65% in size
#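 Inhibition was scored as loss of TGF-beta-induced (500 pg/mL final, 18 hours, 37 degrees C) GFP in HEPG2 cells carrying a CAGA-GFP reporter, in DMEM with 1% FBS. Well GFP was summed per cell; Activity was normalised to unstimulated and stimulated DMSO wells, then concentration-response fitting.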
# HepG2 viability = HepG2 cytotoxicity, counter-screen for TGF-b inhibitors; HepG2 CAGA-GFP viability, ATP luminescence, 18 h; 410,000 compounds, 0.76% hits; AID 588856; Potency, µM (highest dose often 46.1 µM), for inactives: at the top dose activity change, negative = cytotoxicity, hits mostly cytotoxic; note: potency is the fitted concentration of half-maximal effect
#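 CellTiter-Glo luminescence gave cytotoxicity after 18 hours at 37 degrees C. The cells were HepG2 CAGA-GFP in 1% FBS DMEM, stimulated with 500 pg/mL TGF-beta after compound addition. %Activity was normalised to no-cell wells (complete cell-killing) and DMSO (no toxicity), and curves were fitted and classified.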
# TDP1 block = blocks human tyrosyl-DNA phosphodiesterase 1; AID 485290; recombinant TDP1, AlphaScreen DNA substrate cleavage; Potency, µM (doses to about 130 µM), for inactives: top-dose activity change, negative = inhibition, most hits filed as inhibitors; 350,000 compounds, 0.28% hits; Q9NUW8; note: potency is the fitted concentration of half-maximal effect; % is set by controls: 0 for no effect and ±100 for the full control effect; nearly all actives have a fitted effect of over 40% in size
# Target sequence (Q9NUW8 whole entry, looked up): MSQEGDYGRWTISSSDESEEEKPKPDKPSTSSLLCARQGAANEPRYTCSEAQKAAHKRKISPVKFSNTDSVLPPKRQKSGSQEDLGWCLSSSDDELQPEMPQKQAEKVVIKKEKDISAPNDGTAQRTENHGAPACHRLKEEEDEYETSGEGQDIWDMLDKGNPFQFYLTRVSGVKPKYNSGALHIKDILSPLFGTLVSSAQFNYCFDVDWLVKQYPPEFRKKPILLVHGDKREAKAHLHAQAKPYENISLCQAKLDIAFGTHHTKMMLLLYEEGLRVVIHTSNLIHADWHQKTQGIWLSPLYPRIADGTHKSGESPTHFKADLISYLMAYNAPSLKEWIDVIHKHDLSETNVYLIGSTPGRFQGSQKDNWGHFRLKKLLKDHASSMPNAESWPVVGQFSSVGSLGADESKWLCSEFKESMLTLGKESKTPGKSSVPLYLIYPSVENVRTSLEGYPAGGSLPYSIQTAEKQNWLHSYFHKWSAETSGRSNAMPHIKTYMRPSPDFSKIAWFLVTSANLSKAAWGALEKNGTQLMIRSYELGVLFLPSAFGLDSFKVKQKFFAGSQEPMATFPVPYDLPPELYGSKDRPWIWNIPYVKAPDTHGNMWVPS
#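 AlphaScreen read-out: signal falls as enzyme removes the 3' tyrosine-FITC from a 5'-biotinylated DNA oligo (15 nM, 5 min, RT). Enzyme was E. coli-made recombinant Tdp1 at 1 nM, exposed to compound for 15 min beforehand; beads 10 ug/ml, 10 min.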
# IL-1B inflam inh = inflammasome signaling inhibition, IL-1 beta readout | activity change, % at 57.5 µM | AID 743279 | 360,000 compounds, 4.7% hits | THP-1 LPS/ATP IL-1B secretion, AlphaLISA, 16 h; active compounds read low; in the data active = activity change below about -50%; inconclusive = mostly about -30% to -49%; note: % is set by controls: 0 for no effect and ±100 for the full control effect
#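 THP-1 cells pretreated 1 hr with compounds (up to 57.5 uM final), then stimulated with LPS (250 ng/mL final) plus ATP (1.25 mM final); secreted IL-1B measured by AlphaLISA after 16 hr, decreased signal indicating inhibition.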
# TDP1 cell noCPT = qHTS for Inhibitors of human tyrosyl-DNA phosphodiesterase 1 (TDP1): qHTS in cells in absence of CPT | 420,000 compounds, 15% hits | Potency, µM (top dose mostly 46.2 µM), for the others: top-dose activity change, negative = growth inhibition, actives largely listed as inhibitors | DT40 Tdp1-/- hTDP1 cells, no CPT, ATP luminescence, 48 h; note: potency is the fitted concentration of half-maximal effect; % is set by controls: 0 for no effect and ±100 for the full control effect; nearly all actives have a fitted effect of over 55% in size
#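 Camptothecin absent (DMSO only). Human TDP1-complemented DT40 knockout cells, 400 cells/well, 37 °C for minimum 48 hr; ATP measured via CellTiter-Glo, 30 min dark incubation, luminescence.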
# TDP1 cell CPT = DT40-hTDP1 cell growth loss with CPT. chicken DT40 Tdp1-/-;hTDP1 cells + 20 nM CPT, ATP luminescence, 48 h. 420,000 compounds, 12% hits. Potency, µM (highest dose often 46.2 µM), for the others: at the top dose activity change, negative = growth inhibition, most hits filed as inhibitors; note: potency is the fitted concentration of half-maximal effect; % is set by controls: 0 for no effect and ±100 for the full control effect; nearly all actives have a fitted effect of over 55% in size
#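 Chicken DT40 Tdp1-/- cells stably complemented with human TDP1 were seeded at 400 cells/well in medium containing 20 nM camptothecin, exposed to pin-transferred compounds, and grown at 37 °C for at least 48 hr. Viability was read as ATP luminescence.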
# Numbers without * were called inactive; ? = inconclusive; . = not tested or not shown; [ ] = remark or other dose. Sampled rows, rich in hits. Any-hit rate of the full collection: about 18%. Unless noted, calls come from the whole dose curve; as a rule, active = well fitted curve in the direction sought with a large enough effect; inconclusive = small, poorly fitted or top-dose-only effect, or another doubt; inactive = no such curve, though single readings can be large; an effect the other way counts as inactive or inconclusive.
SMILES,TGFb SMAD3 inh,HepG2 viability,TDP1 block,IL-1B inflam inh,TDP1 cell noCPT,TDP1 cell CPT
C[C@@H](C(=O)O)c1ccc(-c2ccccc2)c(F)c1,.,.,10.7%[56.1 µM],.,2.2%,5.3%
Cn1cnnc1Sc1ccc(CN2CCOc3ccc(C4=Cc5ccccc5C4)cc3C2)o1,.,.,.,.,-29.9%,-1.4%[9.04 µM]
CCN(CC)c1ccc(N=C2C(=O)Nc3ccccc32)cc1,?,12.6µM*,.,-89.0*,5.8µM*,6.51µM*
Cc1cccc(N2CCN(C(=O)C3CCN(S(=O)(=O)c4c(C)noc4/C=C/c4ccccc4F)CC3)CC2)c1C,32.5%,2.9%,4.1%,.,?,-23.2%
CN(C)c1cc(O)c(C(=S)Nc2ccccc2)c(N(C)C)c1,-9.5%,-5.5%,4.8%,4.7,?,16.4µM*
CC(=O)N1CCc2cc(CNC(=O)Nc3ccc(Br)c(C)c3)ccc21,-5.0%,-3.2%,1.8%,.,3.0%,?
CCOC(=O)C1(C)C=C(Nc2ccc(C(N)=O)cc2)C(=O)N1c1ccccc1 (stereo not drawn),-5.1%,0.1%,.,.,-12.0%,?
Cc1cccc(-c2nc(CN3CCCC(C(=O)N4CCN(c5cc(Cl)ccc5C)CC4)C3)c(C)o2)c1 (stereo not drawn),-21.2%,-18.3%,9.2%,.,20.6µM*,16.4µM*
Cc1nc(-c2nnc(SCC(=O)Nc3ccc(Cl)cc3)n2C)cs1,18.9%,2.0%,.,14.2,-4.5%,0.3%
COc1ccc(CCC(=O)Nc2ccc(-c3noc(-c4ccc(OC)c(OC)c4)n3)cc2)cc1,24.5%,-20.3%,6.6%,17.0,?,-28.0%
Cc1cccc(CNc2ncnc3ccc(-c4cccnc4)cc23)c1,?,-23.7%,0.0%,.,18.4µM*,11.6µM*
Cc1cc(C)n(C(C)CC(=O)Nc2cccc(C#N)c2)n1 (stereo not drawn),-1.7%,-26.2%,3.2%,.,-12.4%,1.0%
O=C(c1ccco1)N1CCCN(Cc2nc(-c3ccc4c(c3)OCO4)no2)CC1,-12.2%,2.1%,6.1%,3.7,16.4µM*,-10.4%
C=CC(=O)N1C/C(=C/c2ccc(Cl)cc2)C(=O)/C(=C\c2ccc(Cl)cc2)C1,2.24µM*,5.01µM*,.,-115.2*,0.411µM*,0.231µM*
c1cncc(CNc2ncnc3ccc(-c4ccc5c(c4)OCO5)cc23)c1,-2.0%,-9.4%,3.2%,.,.,.
Cc1ccc(Cn2ccnc2SCC(=O)Nc2ccccc2C(F)(F)F)cc1,-22.4%,-5.2%,3.3%,.,5.4%,-10.7%
O=C(C[C@@H]1C/C=C/CC[C@@H](Cc2ccc(F)cc2)C(=O)OC[C@H](Cc2ccccc2)NC1=O)N[C@H](CO)Cc1ccccc1,-32.2%,-39.5%,-1.6%,-18.4,5.17µM*,9.2µM*
COc1cccc(-c2cc3nc(-c4ccccc4)cc(=O)n3[nH]2)c1,6.3%,-49.4%,.,87.5,2.59µM*,2.59µM*
CSc1ccccc1C(=O)Nc1cc([N+](=O)[O-])ccc1C,-3.1%,-12.3%,-1.2%,-5.3,-3.2%,-1.3%
Cc1ccc(NC(=O)Nc2csc3c2CCCC3)c(C)c1,6.6%,-1.1%,3.9%,.,-29.3%,?
COc1ccc(-c2nc(-c3ccc(NC(=O)c4ccc(Br)o4)cc3)no2)cc1OC,?,-59.2%,4.0%,-17.5,6.51µM*,18.4µM*
O=C(O)c1ccc(NC(=O)c2cccc(S(=O)(=O)Nc3ccc(C(=O)O)cc3)c2)cc1,-7.8%,-18.4%,.,-10.1,-0.8%,8.1%
COCc1c(C(=O)N2CCN(C3CCCC3)CC2)cnn1-c1nccc(-c2cccs2)n1,.,.,.,.,-21.7%,-1.2%[9.04 µM]
CCOC(=O)C1=C(C)N=C2SCCC(=O)N2[C@@H]1c1cccs1,-8.9%,14.3%,0.6%,14.6,-23.4%,10.9%
Cc1nc(CS(=O)(=O)c2ccc(Cl)cc2)cc(N2CCOCC2)n1,-12.0%,2.1%,1.0%,15.1,-7.8%,-7.8%
SMILES,TGFb SMAD3 inh,HepG2 viability,TDP1 block,IL-1B inflam inh,TDP1 cell noCPT,TDP1 cell CPT
Cc1nccc(-c2cccc(N/N=C(\C#N)C(=O)c3ccccc3)c2)n1,2.0%,-22.3%,5.5%,4.3,10.3µM*,20.6µM*
CN(C)c1ccc(/C=C/c2cc[n+](C)cc2)cc1,52.9%,-24.4%,2.0%,0.0,5.17µM*,6.51µM*
CCOC(=O)c1c(S(=O)(=O)N2CCCC(C(=O)Nc3ccc(OCC)cc3)C2)c(C)n(C)c1C (stereo not drawn),-5.4%,-4.4%,8.3%,.,?,-26.2%
COc1cccc(C2c3c(ncn(-c4ccc(Br)cc4)c3=N)Oc3ccc4ccccc4c32)c1 (stereo not drawn),.,.,2.7%,.,.,.
CCC(=O)N1CCN(c2ccc(NC(=O)c3cc4ccccc4o3)cc2Cl)CC1,?,-34.1%,2.6%,-114.7*,13µM*,9.2µM*
COc1ccc(-c2noc(CSc3nnc(-c4ccncc4)n3-c3ccc(OC)cc3)n2)cc1,-8.9%,-19.3%,9.8%,.,?,23.1µM*
CCCN1CCC(N2CCN(c3ccc([N+](=O)[O-])cc3)CC2)CC1,11.1%,-17.8%,.,-0.7,20.6µM*,?
COc1cccc(C(=O)c2c[nH]c(C(=O)NCc3cccnc3)c2)c1,-27.2%,23.2%,2.4%,-25.7,-24.5%,-14.6%
C=CCn1c(SCC(=O)N(C)C2CCS(=O)(=O)C2)nc2ccccc2c1=O (stereo not drawn),-1.9%,-39.7%,2.7%,-4.2,-6.2%,2.1%
O=C(Nc1ccc2c(c1)OCCO2)C(c1ccnc2ccccc12)N1CCC(Cc2ccccc2)CC1 (stereo not drawn),?,0.7%,.,3.0,18.4µM*,?
Cc1cc(C)cc(Oc2coc3cc(OCC(=O)NC4CCCCC4)ccc3c2=O)c1,8.5%,9.1%,.,.,20.6µM*,?
Cc1ccccc1OCCCCCn1ccnc1,-9.8%,-24.3%,5.2%,?,16.4µM*,20.6µM*
CCCC(C)NC(=O)CN1C(=O)NC2(CCc3ccccc32)C1=O (stereo not drawn),-16.4%,4.2%,-0.2%,13.8,10.3%,4.4%
COc1ccc(-c2c(C#N)c(N)nc3c2CCc2ccccc2-3)cc1OC,?,-92.8%,2.0%,0.0,7.31µM*,8.2µM*
O=C(NC1CCCCCC1)c1ccc2c(c1)sc1nc(-c3ccccc3)cn12,8.7%,-12.8%,-2.6%,.,16.4µM*,9.2µM*

# Screens as filed in PubChem BioAssay.
